An excerpt weighted towards active compounds, which were near 4.1% of everything screened.
TRPM1 prom inh = inhibitors of MITF-dependent TRPM1 promoter reporter, primary screen, cell-based, SK-MEL-5, single point, luciferase; inhibition, % at 12.5 µM; 330,000 tested, 0.83% active; SK-MEL-5 TRPM1 promoter luciferase, 24 h;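 active = mean inhibition across replicates of 60% or more, whatever share of single replicates reaches that level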
TWEAK Fn14 block = inhibitors of TWEAK-Fn14 signaling, primary screen, luciferase reporter cells, uHTS | TWEAK-stimulated Fn14 reporter cells, luciferase luminescence, 8 h | inhibition, % at 10 µM | 360,000 tested, 2% active; in the data active = inhibition above about 50%
TROY NFkB inh = inhibitors of TROY-driven NF-kB signaling, primary screen, Q293 LMP1-TROYcd cells, NF-kB luciferase, uHTS. Q293 LMP1-TROYcd NF-kB luciferase reporter, 4 h. inhibition, % at 10 µM. 360,000 tested, 0.98% active. AID 1347056, 2019;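 active = compounds whose plate-normalised and pattern-corrected inhibition of the luciferase reporter signal at the single screening dose is 50% or more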
Peg3 prom inh = Peg3 promoter-driven luciferase inhibitors, primary screen, cell-based, HeLa, luciferase luminescence | HeLa PEG-Prom luciferase reporter, overnight | inhibition, % at 20 µM | 360,000 tested, 1.7% active | AID 588405, 2011;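 active = inhibition of at least 50% at 20 µM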
LMP1 NFkB inh = EBV LMP1-driven NF-kappaB luciferase reporter inhibitors, primary screen, cell-based, luminescence, single point; inhibition, % at 12.5 µM; 350,000 tested, 0.69% active; LMP1-induced NF-kappaB luciferase reporter cells; AID 504558, 2011; in the data active = inhibition above about 41%;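 also: 0% = neutral control wells and 100% = reference inhibitor control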
Shn3 inh set2 = reduction of Shn3 3'UTR firefly luciferase signal, primary screen, Schnurri-3 inhibitor project, cell-based, Clone20 osteoblasts, set 2; Clone20 osteoblast Shn3 3'UTR firefly luciferase, 24 h; inhibition, % at 12.5 µM; 360,000 tested, 0.52% active; AID 588674, 2011;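 active = mean inhibition of at least 75% with every replicate also reaching 75%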;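 also: 0% = median of neutral control wells and 100% = pilot-screen positive control compound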
Starred values were filed as active, the others as inactive; x = no result shown.

SMILES	TRPM1 prom inh	TWEAK Fn14 block	TROY NFkB inh	Peg3 prom inh	LMP1 NFkB inh	Shn3 inh set2
CC(=O)Nc1nnc(SCC(=O)N2CCc3ccccc32)s1	-2.3	8.1	-0.9	2.4	-5.9	5.3
Cc1ccc(C(=O)c2ccccc2C(=O)OCC(=O)Nc2cccc([N+](=O)[O-])c2)cc1	-9.0	28.9	16.5	-4.3	-4.1	20.0
O=C(/C=C/c1ccccc1Cl)c1ccccc(=O)c1O	6.4	35.0	37.2	71.0*	-34.7	15.5
CCC1=C(NCc2ccccc2)COC1=O	x	-8.4	-10.2	-10.7	-1.1	-14.2
CC1=C(C(=O)Nc2ccccc2)C(c2ccc(C)o2)n2ncnc2N1 (stereo unspecified)	5.7	82.9*	x	13.3	-4.2	-22.9
CC(NCc1ccc(S(N)(=O)=O)cc1)C(=O)N1c2ccccc2CC1C (stereo unspecified)	-1.3	-0.2	0.3	0.5	-2.7	0.0
C=CCSc1nnc(NC(=O)c2nc(SCC)ncc2Cl)s1	3.5	-10.4	0.3	-0.1	-15.1	-4.9
CCc1c(C2(O)CCCCC2)[nH]c2cc(C(F)(F)F)ccc12	8.0	29.7	51.4*	66.9*	-37.2	-9.5
COc1cccc(-c2nc(NCC3CCCO3)c3ccccc3n2)c1O (stereo unspecified)	-8.3	34.9	-36.3	14.5	-8.1	-4.2
CCCCC(=O)Nc1nnc(C)s1	-2.9	8.2	-6.0	2.0	-4.0	-18.9
CCN1C(=O)C2(SC(NC(C)=O)=NN2C(C)=O)c2cc(C)cc(C)c21 (stereo unspecified)	3.9	1.4	-2.7	18.6	-1.1	2.8
Cc1ccc(CS(=O)(=O)c2ncc(Cl)c(C(=O)Nc3nnc(C(C)C)s3)n2)cc1	79.2*	99.8*	60.4*	109.7*	39.0	94.9*
O=C(NCCN1C(=O)S/C(=C\c2ccc(Cl)c([N+](=O)[O-])c2)C1=O)C1=COCCO1	28.9	63.6*	56.6*	93.2*	2.0	6.2
CC(=O)Nc1ccc(-c2ccnc3c2CC(C)(C(=O)NCc2ccc(F)c(F)c2)O3)cc1 (stereo unspecified)	x	-29.9	9.3	34.9	x	-0.8
CN(C)/C=N/S(=O)(=O)c1cccn1-c1ncc(C(F)(F)F)cc1Cl	-5.6	-9.5	0.3	-13.0	0.3	-19.4
CCN(CC(=O)Nc1ccc(NC(C)=O)cc1)C(=O)c1cccnc1Sc1ccc(C)c(C)c1	2.9	-14.0	-8.3	3.1	41.2*	1.8
CC(C)CNC(=O)c1ccccc1SCC(=O)NC12CC3CC(CC(C3)C1)C2	-2.9	-2.5	-1.1	7.3	3.3	-13.7
CC1(C)Cc2c(c(N3CCOCC3)nc3snc(Br)c23)CO1	0.9	4.8	0.9	92.1*	9.4	17.0
COc1cc2c(cc1OC)C1CC(=O)C(CC(C)C)CN1CC2 (stereo unspecified)	-0.9	-5.7	3.7	17.4	-5.1	3.5
O=C(O)C/C(=C\c1ccc(N2CCOCC2)c([N+](=O)[O-])c1)c1nc2ccccc2s1	-2.0	45.4	51.6*	-35.6	-9.0	-42.5
CCOC(=O)/C(C#N)=C/Nc1cc(C(=O)OCC)cc2c(OC)c(OC)ccc12	11.3	-47.9	-32.5	14.1	-13.4	20.2
Cc1csc2nc(CNC(=O)c3cccc(C(F)(F)F)c3)cn12	4.4	96.5*	x	22.0	-2.4	5.0
CCCCn1c(CN(C)Cc2ccccc2)nc2c1c(=O)n(C)c(=O)n2C	19.4	24.9	16.2	16.4	11.9	87.2*
Cc1cc(N2CCCCC2)n2nc(C)c(-c3ccccc3)c2n1	-24.8	0.9	11.7	-58.6	4.4	-12.6
COc1ccc(S(=O)(=O)N2CCN(c3cc(-c4ccccc4)nc4ncnn34)CC2)cc1	20.2	24.9	17.0	31.7	-12.6	86.7*
SMILES	TRPM1 prom inh	TWEAK Fn14 block	TROY NFkB inh	Peg3 prom inh	LMP1 NFkB inh	Shn3 inh set2
CN(CC(=O)Nc1ccc(F)c(F)c1F)C(=O)C1CCC1	-13.0	13.6	7.0	-6.4	-1.9	-5.7
COc1cc(OC)c(C(=O)/C=C/c2ccccc2)c(O)c1O	14.8	63.9*	19.1	3.1	-0.5	-10.3
Cc1nc(Cl)c(C(=O)NCc2ccccc2)c(C)c1Cl	-13.6	-8.2	10.8	1.3	13.9	11.0
COc1ccc(N2N=NN(C(C)C)C2=C(Cl)c2nnnn2-c2ccc(OC)cc2)cc1	37.0	-0.5	-33.2	-95.2	85.0*	-20.4
C=CCOc1ccccc1CNc1ccccc1C	2.6	68.8*	17.9	-11.1	-3.6	-31.7
O=C(O)CC/C(=C\c1ccc(N2CCOCC2)c([N+](=O)[O-])c1)c1nc2ccccc2s1	-2.9	-11.4	32.6	3.0	2.0	2.7
O=C(C1CC(=O)N(c2ccc3c(c2)OCCO3)C1)N1CCN(c2ccccc2)CC1 (stereo unspecified)	4.9	63.5*	28.2	6.2	13.3	13.3
CC(NC(=O)[C@H](C)NC(=O)C1CC(=O)N(c2ccc3c(c2)OCO3)C1)c1ccccc1 (stereo partly specified)	9.5	8.9	4.6	0.2	-9.6	-18.4
CCOC(=O)c1sc2nc(NC(=O)C(C)(C)C)sc2c1C	-64.9	64.6*	68.1*	-245.8	-55.3	2.1
COCCn1c(COc2ccc(C)cc2)nc2ccccc21	-30.5	65.4*	x	-216.6	-8.8	-28.5
O=C(CN(Cc1cccs1)S(=O)(=O)c1ccc(S(=O)(=O)NC2CCCCC2)cc1)Nc1ccccc1	-0.1	69.3*	26.8	47.4	1.9	48.8
CC(=C\c1ccccc1)/C=C1/SC(=S)N(CCCC(=O)O)C1=O	44.1	20.0	59.5*	22.4	21.6	9.3
CCN(CC)Cc1ccc(NC(=O)c2sc3cc(Cl)ccc3c2Cl)cc1	3.3	-78.1	-4.2	105.3*	-12.9	-3.4
O=C1C=C(Nc2cccc3cccnc23)c2ccccc2C1=O	80.1*	28.3	2.9	-17.3	3.3	-30.5
Nc1cccc2nsnc12	-9.5	3.9	-20.0	6.6	-31.1	-1.3
COC(C(=O)NC1CCCCCCC1)c1ccccc1 (stereo unspecified)	1.1	13.0	-16.1	13.0	-5.6	-25.1
Cn1nc(-c2ccccc2)cc1NC(=O)CCCC(=O)O	-41.6	10.2	-5.7	4.6	-3.3	-37.1
Fc1ccccc1-c1cc2ncccc2cn1	-70.9	1.5	-56.8	-218.8	-12.6	-73.0
Cc1cc(C)c(C#N)c(SCC(=O)Nc2ccccc2C(N)=O)n1	-30.4	10.3	59.9*	-222.3	1.1	-58.3
